According to PubChem BioAssay (NCATS):
Records with an inconclusive call do not appear. Entries that show only a call come without a potency. Active and inactive are the calls of the source. Calls follow the shape of the dose curve; as a rule, active = well fitted inhibition curve with a large enough effect; inconclusive = small, poorly fitted or top-dose-only effect; inactive = flat fitted curve, though single readings scatter.

Key:
Experiment in all cases: qHTS profiling for inhibitors of Plasmodium falciparum proliferation (AID 504749); also: nearly all actives have a fitted effect of over 60% in size
Conditions in all cases: P. falciparum in erythrocytes, SYBR Green DNA, 72 h; series mostly up to 28.7 µM
CP250 = system: CP250
How it was run: (§1)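 SYBR Green fluorescence (ex 485 nm, em 535 nm) reports parasite DNA after 72 h compound exposure of infected red cells at 0.3% parasitemia, 2.5% hematocrit; signal normalized to 0.29 uM artemisinin and vehicle wells.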

CP252 = system: CP252
How it was run: as §1

CP256 = system: CP256
How it was run: as §1

CP260 = system: CP260
How it was run: as §1

CP262 = system: CP262
How it was run: as §1

CP265 = system: CP265
How it was run: as §1

CP266 = system: CP266
How it was run: as §1

CP268 = system: CP268
How it was run: as §1

CP269 = system: CP269
How it was run: as §1

CP286 = system: CP286
How it was run: as §1

CP291 = system: CP291
How it was run: as §1

CP297 = system: CP297
How it was run: as §1

CP305 = system: CP305
How it was run: as §1

CP315 = system: CP315
How it was run: as §1

CP325 = system: CP325
How it was run: as §1

CP329 = system: CP329
How it was run: as §1

CP335 = system: CP335
How it was run: as §1

DFO2036 = system: DFO2036
How it was run: as §1

DIV14 = system: DIV14
How it was run: as §1
Potency is read from the fitted curve at half-maximal effect.

Structure (SMILES) | Potency (CP250) | Potency (CP252) | Potency (CP256) | Potency (CP260) | Potency (CP262) | Potency (CP265) | Potency (CP266) | Potency (CP268) | Potency (CP269) | Potency (CP286) | Potency (CP291) | Potency (CP297) | Potency (CP305) | Potency (CP315) | Potency (CP325) | Potency (CP329) | Potency (CP335) | Potency (DFO2036) | Potency (DIV14)
Cc1nc(-c2ccc(Cl)cc2)oc1COC(C)(C)C(=O)O | inactive | inactive | inactive | inactive | inactive | inactive | inactive | inactive | inactive | inactive | inactive | inactive | inactive | inactive | inactive | inactive | inactive | inactive | inactive
COc1ccc(CCN(C)CCCN2CCc3cc(OC)c(OC)cc3CC2=O)cc1OC | inactive | inactive | – | – | inactive | inactive | inactive | inactive | inactive | inactive | inactive | – | inactive | inactive | inactive | inactive | inactive | inactive | inactive
CN1CCC(OC(c2ccccc2)c2ccccc2)CC1 | inactive | – | – | 3.98 µM (active) | – | 3.55 µM (active) | inactive | – | – | – | – | inactive | – | inactive | – | – | – | – | –
CN1CCN(C2=Nc3cc(F)ccc3Cc3ccccc32)CC1 | inactive | inactive | – | inactive | inactive | – | – | inactive | inactive | inactive | inactive | – | inactive | inactive | inactive | inactive | – | inactive | –
Cc1ccc(-c2ncc(Cl)cc2-c2ccc(S(C)(=O)=O)cc2)cn1 | – | – | – | inactive | inactive | – | inactive | – | – | inactive | inactive | inactive | inactive | inactive | inactive | inactive | – | – | –
Cc1cc2c(OCC(CNC(C)(C)C)OC(=O)c3ccccc3)cccc2[nH]1 (stereo unspecified) | inactive | inactive | inactive | 11.2 µM (active) | inactive | inactive | inactive | – | – | 8.91 µM (active) | – | – | – | inactive | inactive | inactive | – | – | –
CC(C)(C)NC[C@H](O)COc1nsnc1N1CCOCC1 | – | – | – | 7.94 µM (active) | inactive | 6.31 µM (active) | inactive | – | 15.1 µM (active) | – | 13.5 µM (active) | – | 15.1 µM (active) | inactive | – | – | 8.49 µM (active) | 6.31 µM (active) | 3.38 µM (active)
